Data from paper PMC10812921, “Transcriptional Coactivator BOB1 (OBF1, OCA-B) Modulates the Specificity of DNA Recognition by the POU-Domain Factors OCT1 and OCT2 in a Monomeric Configuration”.

The sequences below were run against T1, POU2 (OCT2 POU domain) (human, UniProt P09086 175-386) (assay: EMSA-SELEX-seq; no BOB1; 20 mM Tris-HCl pH 7.6, 140 mM NaCl, 10% glycerol, 0.5 mM EDTA, 0.05% Triton X-100, 0.1 mg/mL BSA, 0.1 mg/mL poly(dI-dC), 5 mM DTT, room temperature, 20 min; high values mean tight binding). Details: protein: recombinant; dsDNA, one strand shown.
T1 sequence: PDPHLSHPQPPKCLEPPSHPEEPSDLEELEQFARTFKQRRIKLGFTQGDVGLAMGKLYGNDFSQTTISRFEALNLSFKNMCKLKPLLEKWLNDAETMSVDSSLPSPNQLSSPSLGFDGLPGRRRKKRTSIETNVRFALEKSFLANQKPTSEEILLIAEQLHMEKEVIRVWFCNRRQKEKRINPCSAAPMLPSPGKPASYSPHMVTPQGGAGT
Method in brief: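 Binding preference means the percentage of sequenced 8-mers matching a motif pattern. Tagged POU-domain proteins (30 ng), expressed in E. coli BL21, purified under denaturing conditions and renatured, were mixed with 300 ng of a PCR-amplified double-stranded random 35-nt library, with or without 28 ng coactivator protein, for 20 min at RT in 20 μL Tris–HCl pH 7.6 binding buffer. Selection was repeated over four rounds of excising complex bands from native 6% PAGE, eluting and PCR amplification, followed by Illumina sequencing.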

Row | Sequence | binding signal
1 | AAGACAAA | 0.0472 % of ANNNNAAN 8-mers
2 | ACACGAAT | 0.0575 % of ANNNNAAN 8-mers
3 | AAGTAAAG | 0.0541 % of ANNNNAAN 8-mers
4 | ATCTCAAC | 0.027 % of ANNNNAAN 8-mers
5 | ACTTTAAA | 0.0817 % of ANNNNAAN 8-mers
6 | AATTAAAC | 0.194 % of ANNNNAAN 8-mers
7 | ACCGGAAC | 0.0138 % of ANNNNAAN 8-mers
8 | ACGAAAAA | 0.0409 % of ANNNNAAN 8-mers
9 | ACTCAAAT | 0.061 % of ANNNNAAN 8-mers
10 | AGGGGAAC | 0.0414 % of ANNNNAAN 8-mers
11 | AGATCAAT | 0.0432 % of ANNNNAAN 8-mers
12 | AGAACAAA | 0.0524 % of ANNNNAAN 8-mers
13 | ATTCGAAG | 0.0656 % of ANNNNAAN 8-mers
14 | ACATAAAA | 0.114 % of ANNNNAAN 8-mers
15 | AATTTAAA | 0.793 % of ANNNNAAN 8-mers
16 | AAGGTAAA | 0.109 % of ANNNNAAN 8-mers
17 | AGCAGAAG | 0.0207 % of ANNNNAAN 8-mers
18 | ATTGGAAG | 0.0547 % of ANNNNAAN 8-mers
19 | ATTTTAAC | 0.0921 % of ANNNNAAN 8-mers
20 | ATGCAAAA | 1.17 % of ANNNNAAN 8-mers

Row | Sequence | binding signal
21 | AACTCAAA | 0.0368 % of ANNNNAAN 8-mers
22 | ATACGAAA | 0.0777 % of ANNNNAAN 8-mers
23 | ATTGGAAT | 0.18 % of ANNNNAAN 8-mers
24 | ATTAAAAG | 0.171 % of ANNNNAAN 8-mers
25 | AGGAAAAA | 0.0909 % of ANNNNAAN 8-mers
26 | AGCGCAAG | 0.0121 % of ANNNNAAN 8-mers
27 | AGTAGAAC | 0.0242 % of ANNNNAAN 8-mers
28 | AAACCAAA | 0.0506 % of ANNNNAAN 8-mers
29 | ATCTTAAC | 0.0449 % of ANNNNAAN 8-mers
30 | AGACGAAT | 0.0581 % of ANNNNAAN 8-mers
31 | ACGGGAAC | 0.027 % of ANNNNAAN 8-mers
32 | AGCACAAT | 0.0311 % of ANNNNAAN 8-mers
33 | AGCCCAAT | 0.019 % of ANNNNAAN 8-mers
34 | ATTTTAAG | 0.131 % of ANNNNAAN 8-mers
35 | ATAGAAAA | 0.0771 % of ANNNNAAN 8-mers
36 | ACATAAAG | 0.108 % of ANNNNAAN 8-mers
37 | AATTTAAC | 0.147 % of ANNNNAAN 8-mers
38 | ACTGGAAG | 0.027 % of ANNNNAAN 8-mers
39 | ACCGTAAG | 0.0155 % of ANNNNAAN 8-mers
